# Results filed as inconclusive are left out. Entries that show only a call come without a potency. Active and inactive are the calls of the source. The call rests on the fitted dose curve; in most records, active means well fitted cell-killing curve with a large enough effect in the repeat runs; inconclusive means weak or mixed curves, or effect the other way; inactive means no such curve, though single readings can be large or run the other way.
# Test: Caspase-3/7 induction in CHO-K1 cells by small molecules, qHTS cell viability counter screen (AID 1346979); further: nearly all actives have a fitted effect of over 35% in size
# Settings: CellTiter-Fluor fluorescence, 17 h; series mostly up to 92.4 µM
# Description: National Center for Advancing Translational Sciences [NCATS]
# NIH Chemical Genomics Center [NCGC]
# U.S. Environmental Protection Agency [EPA]
# National Institutes of Environmental Health Sciences [NIEHS]
# National Toxicology Program [NTP]
# U.S. Food and Drug Administration [FDA]
# Apoptosis is a process of programmed cell death and plays a central role in the development of multicellular organisms. It is a highly regulated process and induces cell death by activating caspases, which are the members of cysteine aspartic acid-specific protease (caspase) family. Caspases involved in apoptosis are classified by their mechanism of action as initiator caspases (caspase-2, -8, -9 and -10) and executioner caspases (caspase-3, -6, and -7). Inhibition of apoptosis results in number of cancers, autoimmune diseases, inflammatory diseases and viral infection. To identify small molecule compounds that induce apoptosis, a homogeneous, luminescent Caspase-Glo 3/7 assay was used. Wild type CHO-K1 cells were used to screen Tox21 libraries for identifying caspase-3/7 activity inducers. Also cytotoxicity of the compounds was tested in parallel by measuring the cell viability using CellTiter-Fluor assay system in the same wells.
# Tox21 Assay Protocol Summary:
# CHO-K1 cells were dispensed at 1,500 per well in 5uL of culture medium into white solid bottom 1536-well plates (Corning Life Sciences, Corning, NY) using a Multidrop Combi (Thermo Scientific, Waltham, MA) dispenser. The assay plates were incubated at 37 C and 5% CO2 for 5hr, and then 23nL of compounds dissolved in DMSO and positive control were transferred using a Pintool station (Wako, San Diego, CA). The assay plates were incubated at 37C and 5% CO2 for 17hr. For cytotoxicity read, after 16hr incubation at 37C, 1uL CellTiter-Fluor reagent (Promega Corporation, Madison, WI) was added to each well of the assay plates using Flying Reagent Dispenser (FRD, Aurora Discovery, San Diego, CA). After 1hr incubation at 37C and 5% CO2, the fluorescence signal was quantified using a ViewLux plate reader (PerkinElmer, Shelton, CT).
# Potency means the concentration at half of the fitted maximal effect.
SMILES,Potency,"activity change, negative = cytotoxicity"
C=C[Si](C)(C)O[Si](C)(C)C=C,inactive,
O=C1CC[C@H](C(=O)N2CCCCC2)N1,inactive,
CCCC(C)CC (stereo not given),inactive,
O=C(Oc1ccccc1C(=O)O)c1ccccc1O,inactive,
C1CCN2C[C@@H]3C[C@@H](CN4CCCC[C@@H]34)[C@H]2C1,inactive,
CCCCCCCC/C=C\CCCCCCCC(=O)OC[C@@H](O)[C@H]1OC[C@H](O)[C@H]1O,inactive,
CCCCCC(=O)OCC,inactive,
O=S(=O)(O)CCO,inactive,
O=C1OC(=O)c2ccccc21,inactive,
CCCCCCCCCCCCCC(=O)OC,inactive,
NS(=O)(=O)c1cc2c(cc1Cl)NC(C(Cl)Cl)NS2(=O)=O (stereo not given),inactive,
CCCCCCCCCCCCCCCCCCN(C)C,inactive,
CCc1nccnc1C,inactive,
C[C@H](CCC(=O)NCC(=O)O)[C@H]1CC[C@H]2[C@@H]3[C@H](O)C[C@@H]4C[C@H](O)CC[C@]4(C)[C@H]3C[C@H](O)[C@]12C,inactive,
CC(C)SCc1ccco1,inactive,
CCC(C)(C)C1CCC(=O)CC1,inactive,
CC(C)COC(=O)CC(C(=O)OCC(C)C)S(=O)(=O)O (stereo not given),inactive,
c1ccccc1,inactive,
CC(=O)OC(C)(C)Cc1ccccc1,inactive,
N#CCCOCCOCCC#N,inactive,

SMILES,Potency,"activity change, negative = cytotoxicity"
BrC/C=C/CBr,,8.86% [at 19 µM] (inactive)
CCN(CCO)c1cccc(C)c1,inactive,
Cc1cccc(C(=O)O)c1[N+](=O)[O-],inactive,
CN(C)CCCNCCC#N,inactive,
NC(=O)NC(=O)Cc1ccccc1,inactive,
CCC(CO)CO,inactive,
CCCCC(CC)CNC(=O)CC(C)OC(=O)CCC(=O)O (stereo not given),inactive,
COc1cc([N+](=O)[O-])ccc1N,54.5 µM (active),
CO[Si](CCCS)(OC)OC,inactive,
CC(=O)N(CC(O)CO)c1c(I)c(C(=O)NCC(O)CO)c(I)c(C(=O)NCC(O)CO)c1I (stereo not given),inactive,
CCC(=O)c1ccc(O)cc1,inactive,
Nc1cc(S(=O)(=O)O)ccc1S(=O)(=O)O,inactive,
CC(C)C(=O)c1ccccc1,inactive,
C=C[C@@H](C)CCC=C(C)C,inactive,
CC(C)(CO)[C@@H](O)C(=O)NCCCO,inactive,
NS(=O)(=O)c1ccc(Cl)c(S(N)(=O)=O)c1,inactive,
CN(C1CCCCC1)S(=O)(=O)c1ccccc1N,inactive,
CCN(CCC#N)c1ccccc1,inactive,
CN[C@@H]1[C@H](O)[C@H](NC)[C@H]2O[C@@]3(O)C(=O)C[C@@H](C)O[C@H]3O[C@@H]2[C@H]1O,inactive,
CC1=CC[C@H](CC=O)C1(C)C,inactive,

# Reference: PubChem BioAssay (Tox21)
